The nature of experiment [1]: kinase inhibitors against Plasmodium liver-stage infection, cell-based, known kinase inhibitor set, luminescence, hepatoma host viability (AID 624392).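 Further: infected cells incubated roughly two days before readout.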 To be noted: Plasmodium liver stage in hepatoma cells, luciferase luminescence, concentration not given here; liver cell % of control: measured here: host liver cell viability; parasite % of control: stronger effect = lower value.

Experiment [2] can be described thus: modulators of glucocorticoid suppression of NF-kB, cell-based, luciferase, IL-1B stimulus, dexamethasone (AID 624486).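 On percent of negative control (+Dex): 100% = mean signal of vehicle control wells on the plate.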 To be noted: NF-kB luciferase reporter, IL-1B + dexamethasone, luminescence; percent of negative control (+Dex): actives lie on both sides, concentration not given here; z-score: measured here: IL-1B alone, no Dex.
Experiment [3] can be described thus: kinase inhibitors altering Pseudomonas killing of worms, whole organism (AID 651566).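 Further: tested at 14 µM; sign flipped so higher z means a lower ratio.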 Particulars: C. elegans killed by P. aeruginosa, survival ratio.
Experiment [4] can be described thus: activators of macrophage pro-inflammatory response, cell-based, murine, luminescence (AID 652131). Particulars: murine macrophage pro-inflammatory reporter, stronger effect = higher value.
Experiment [5] concerns the target Cellular tumor antigen p53 (Homo sapiens) (UniProt P04637). Description: kinase inhibitors altering GFP-p53 stability in HPV16-positive cells, imaging, known kinase inhibitor set, EGFP/DsRed ratio (AID 1053116).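 Further: cells exposed to compounds for 24 h at 37 °C before reading.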 Particulars: stronger effect = higher value; EGFP object count: measured here: GFP-p53 positive objects count.
The nature of experiment [6]: IRF3 reporter activation in THP-1 macrophages, cell-based, PMA-stimulated THP-1, luminescence (AID 1053176). Particulars: PMA-differentiated THP-1, IRF3 reporter luminescence; stronger effect = higher value.
A short description of experiment [7]: survival rescue of mitochondrial mutant cells in low glucose, primary screen, MELAS cybrids, Rieske KO mouse fibroblasts, CellTiter-Glo (AID 1508586;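 active means mean z-score across replicates of 1.96 or higher in either the MELAS or the Rieske mutant cell line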;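 further: z relative to plate mean and SD of compound and empty wells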). For orientation: In ATP-based viability assays light output follows the ATP content of the culture.
[8] abbreviates: MELAS cybrid survival, CellTiter-Glo 48 h, stronger effect = higher value.
The mark [9] stands for this setting: Rieske KO mouse fibroblast survival, CellTiter-Glo 72 h.

The structures appear in SMILES notation. “And” between values parts separate entries of the source, which are not always exact repeats. Equal values may be shown once. The source made the active and inactive calls. Unless noted, how the calls were made is not given here.

Cellular tumor antigen p53 (Homo sapiens), sequence (P04637 whole entry, looked up): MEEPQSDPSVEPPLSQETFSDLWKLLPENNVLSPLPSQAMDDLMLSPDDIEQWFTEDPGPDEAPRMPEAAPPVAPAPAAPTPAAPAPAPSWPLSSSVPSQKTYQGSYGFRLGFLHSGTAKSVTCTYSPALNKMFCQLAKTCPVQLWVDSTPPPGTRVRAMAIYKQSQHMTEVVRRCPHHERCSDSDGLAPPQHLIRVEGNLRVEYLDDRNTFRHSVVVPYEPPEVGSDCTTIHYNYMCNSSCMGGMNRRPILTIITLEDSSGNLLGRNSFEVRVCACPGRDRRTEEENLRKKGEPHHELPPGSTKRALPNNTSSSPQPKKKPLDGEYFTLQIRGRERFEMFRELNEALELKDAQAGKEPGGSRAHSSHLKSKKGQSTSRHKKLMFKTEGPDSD

Molecule `COc1ccc(C2=C(N3CCc4ccccc43)C(=O)NC2=O)cc1` had a liver cell % of control in experiment [1] of 80.9%. Further, the parasite % of control in experiment [1] was 77.5% (inactive). Further, in experiment [2], the percent of negative control (+Dex) is 84% (inactive). The z-score in experiment [2] was -0.36; in experiment [3], 0.12 (inactive); in experiment [4], -0.139 (inactive); in experiment [7] (setting [8]), -0.15 (inactive); in experiment [7] (setting [9]), -0.362. Also, in experiment [5], the EGFP object count worked out at 7.5. The EGFP/DsRed ratio in experiment [5] is 0.229 (inactive). In experiment [6], the fraction signal is -0.0035 (inactive).
For the molecule `NS(=O)(=O)c1ccc(N=Cc2c(O)[nH]c3ccc4ncsc4c23)cc1`, the liver cell % of control in experiment [1] was 60.5% and 61.1%. Also, the parasite % of control in experiment [1] was 165% (inactive) and 378% (inactive). The percent of negative control (+Dex) in experiment [2] was 112% (inactive) and 98.5% (inactive). Moreover, the z-score was 0.655 and 0.01 in experiment [2]; 0.515 (inactive) and 0.145 (inactive) in experiment [3]; -1.62 (inactive) and -1.7 (inactive) in experiment [4]; -0.336 (inactive) and 1.1 (inactive) in experiment [7] (setting [8]); 0.0286 and -0.139 in experiment [7] (setting [9]). Moreover, the EGFP object count in experiment [5] was 2.5 and 4. The EGFP/DsRed ratio in experiment [5] is 0.0629 (inactive) and 0.096 (inactive). For the same molecule, in experiment [6], the fraction signal was -0.009 (inactive) and 0.0005 (inactive).
For `NS(=O)(=O)c1ccc(-c2ccc3c(NC(=O)C4CC4)n[nH]c3c2)cc1`, the liver cell % of control in experiment [1] worked out at 109%. Further, the parasite % of control in experiment [1] is 143% (inactive). Moreover, the percent of negative control (+Dex) in experiment [2] was 98.5% (inactive). The z-score in experiment [2] was 0.755; in experiment [3], -0.155 (inactive); in experiment [4], 0.098 (inactive); in experiment [7] (setting [8]), -0.641 (inactive); in experiment [7] (setting [9]) it was -0.353. Besides, in experiment [5], the EGFP object count was 4.5. Also, in experiment [5], the EGFP/DsRed ratio was 0.0343 (inactive). Further, the fraction signal in experiment [6] is -0.0105 (inactive).
`CCc1nn2ncccc2c1-c1ccnc(NC2CC2)n1`: in experiment [1], the liver cell % of control was determined as 131%. Moreover, in experiment [1], the parasite % of control was 61.2% (inactive). The percent of negative control (+Dex) in experiment [2] is 102% (inactive). The z-score in experiment [2] is -0.225; in experiment [3], 0.555 (inactive); in experiment [4], -0.174 (inactive); in experiment [7] (setting [8]) it was -0.448 (inactive); in experiment [7] (setting [9]), -0.208. Moreover, in experiment [5], the EGFP object count came to 3.5. Also, the EGFP/DsRed ratio in experiment [5] was 0.117 (inactive). Besides, the fraction signal in experiment [6] was 0.007 (inactive).
With `CCCN(CCS(C)(=O)=O)Cc1ccc(-c2ccc3ncnc(Nc4ccc(OCc5cccc(F)c5)c(Cl)c4)c3c2)o1`, the liver cell % of control in experiment [1] is 100%. For the same molecule, in experiment [1], the parasite % of control is 108% (inactive). The percent of negative control (+Dex) in experiment [2] is 74.5% (inactive). The z-score in experiment [2] is -1.22; in experiment [3], 1.21 (inactive); in experiment [4] it was 1.79 (inactive); in experiment [7] (setting [8]), -0.517 (inactive); in experiment [7] (setting [9]) it was -0.151. Also, the EGFP object count in experiment [5] amounted to 4.5. The EGFP/DsRed ratio in experiment [5] is 0.083 (inactive). Also, in experiment [6], the fraction signal was -0.0115 (inactive).
In experiment [1], `Nc1nccc(-c2c(-c3ccc(F)cc3)ncn2C2CCC(O)CC2)n1` (centres undefined) gave a liver cell % of control of 93%. In experiment [1], the parasite % of control was 24.7% (inactive). The percent of negative control (+Dex) in experiment [2] is 110% (inactive). In addition, the z-score in experiment [2] is 1.26; in experiment [3] it was 0.765 (inactive); in experiment [4] it was 2.25 (inactive); in experiment [7] (setting [8]), -1.17 (inactive); in experiment [7] (setting [9]), -0.368. Further, the EGFP object count in experiment [5] is 2. Further, the EGFP/DsRed ratio in experiment [5] was 0.124 (inactive). Moreover, the fraction signal in experiment [6] is -0.0025 (inactive).
Turning to `COc1ccc(-c2ccncc2)cc1C(N)=O`, the liver cell % of control in experiment [1] stood at 85.3%. Further, the parasite % of control in experiment [1] was 135% (inactive). Moreover, the percent of negative control (+Dex) in experiment [2] was 90% (inactive). Further, the z-score was -0.52 in experiment [2]; 0.46 (inactive) in experiment [3]; 0.337 (inactive) in experiment [4]; -0.169 (inactive) in experiment [7] (setting [8]); -0.232 in experiment [7] (setting [9]). The EGFP object count in experiment [5] came to 4. Moreover, in experiment [5], the EGFP/DsRed ratio was 0.12 (inactive). The fraction signal in experiment [6] was -0.004 (inactive).
`CCn1c(-c2nonc2N)nc2ccc(F)cc21` gave a liver cell % of control in experiment [1] of 98%. The parasite % of control in experiment [1] is 113% (inactive). Further, the percent of negative control (+Dex) in experiment [2] was 82.5% (inactive). For the same molecule, the z-score in experiment [2] is -0.655; in experiment [3], -0.725 (inactive); in experiment [4], -0.544 (inactive); in experiment [7] (setting [8]) it was -0.0553 (inactive); in experiment [7] (setting [9]) it was 0.0939. Also, in experiment [5], the EGFP object count stood at 4. Also, the EGFP/DsRed ratio in experiment [5] is 0.0296 (inactive). In addition, the fraction signal in experiment [6] is 0.0105 (inactive).
The molecule `NS(=O)(=O)c1ccc(N=Nc2c(O)[nH]c3cccc(CCc4ccncc4)c23)cc1` returned a liver cell % of control in experiment [1] of 87.4%. Moreover, the parasite % of control in experiment [1] is 102% (inactive). Besides, the percent of negative control (+Dex) in experiment [2] is 92.5% (inactive). The z-score was -0.56 in experiment [2]; -0.35 (inactive) in experiment [3]; 4.97 (inactive) in experiment [4]; -0.234 (inactive) in experiment [7] (setting [8]); -0.178 in experiment [7] (setting [9]). Besides, the EGFP object count in experiment [5] was 4. In addition, the EGFP/DsRed ratio in experiment [5] was 0.0896 (inactive). In experiment [6], the fraction signal is -0.003 (inactive).
Consider `NS(=O)(=O)c1cccc(N=Cc2c(O)[nH]c3ccccc23)c1`, for which the liver cell % of control in experiment [1] came to 80.7%. For the same molecule, in experiment [1], the parasite % of control was 106% (inactive). Further, in experiment [2], the percent of negative control (+Dex) was 89.5% (inactive). Further, the z-score was 0.485 in experiment [2]; -1.3 (inactive) in experiment [3]; 1.25 (inactive) in experiment [4]; 1.07 (inactive) in experiment [7] (setting [8]); -0.155 in experiment [7] (setting [9]). Also, in experiment [5], the EGFP object count was found to be 7. Also, in experiment [5], the EGFP/DsRed ratio is 0.162 (inactive). Besides, the fraction signal in experiment [6] was -0.0005 (inactive).
For the molecule `COc1cc(C)c(NC(=O)CN(C)C)cc1Nc1nc(Nc2cccc(F)c2C(N)=O)c2cc[nH]c2n1`, in experiment [1], the liver cell % of control was 63%. In addition, the parasite % of control in experiment [1] is 550% (inactive). The percent of negative control (+Dex) in experiment [2] is 93% (inactive). Moreover, the z-score is -0.195 in experiment [2]; -0.165 (inactive) in experiment [3]; 5.12 (inactive) in experiment [4]; 1.87 (inactive) in experiment [7] (setting [8]); -0.0279 in experiment [7] (setting [9]). In addition, the EGFP object count in experiment [5] worked out at 21. For the same molecule, the EGFP/DsRed ratio in experiment [5] is 0.493 (inactive). Besides, the fraction signal in experiment [6] was -0.0105 (inactive).
As to `O=C(Nc1n[nH]c2nc(-c3ccco3)ccc12)C1CC1`, the liver cell % of control in experiment [1] came to 201%. In addition, the parasite % of control in experiment [1] is 24% (inactive). Also, the percent of negative control (+Dex) in experiment [2] was 104% (inactive). Besides, the z-score in experiment [2] is -0.105; in experiment [3], -0.7 (inactive); in experiment [4] it was 0.373 (inactive); in experiment [7] (setting [8]), -0.235 (inactive); in experiment [7] (setting [9]), -0.343. Moreover, in experiment [5], the EGFP object count is 2. Besides, the EGFP/DsRed ratio in experiment [5] was 0.0203 (inactive). For the same molecule, the fraction signal in experiment [6] is -0.008 (inactive).
For `CCn1c(-c2nonc2N)nc2c(C#CC(C)(C)O)ncc(OCC3CCNCC3)c21`, in experiment [1], the liver cell % of control was found to be 88.1%. Also, the parasite % of control in experiment [1] is 91.5% (inactive). In experiment [2], the percent of negative control (+Dex) is 86% (inactive). For the same molecule, the z-score is -0.76 in experiment [2]; -1.35 (inactive) in experiment [3]; 3.98 (inactive) in experiment [4]; 0.123 (inactive) in experiment [7] (setting [8]); -0.292 in experiment [7] (setting [9]). Moreover, the EGFP object count in experiment [5] worked out at 13. Moreover, the EGFP/DsRed ratio in experiment [5] is 0.169 (inactive). Also, in experiment [6], the fraction signal was 0.002 (inactive).
Molecule `Cc1ccc(NC(=O)CC2CC2)cc1-c1ccc(C(=O)NCC2CC2)cc1` had a liver cell % of control in experiment [1] of 75.5%. For the same molecule, the parasite % of control in experiment [1] was 149% (inactive). Further, the percent of negative control (+Dex) in experiment [2] was 98.5% (inactive). The z-score in experiment [2] was 0.735; in experiment [3], -1.18 (inactive); in experiment [4], 0.093 (inactive); in experiment [7] (setting [8]), -0.893 (inactive); in experiment [7] (setting [9]), -0.555. Also, the EGFP object count in experiment [5] worked out at 6. Further, the EGFP/DsRed ratio in experiment [5] is 0.154 (inactive). In addition, the fraction signal in experiment [6] was -0.006 (inactive).

(Values after PubChem BioAssay.)
